From PubChem BioAssay
This is a sample that favours compounds with a hit; in the whole collection about 21% have one here.
Pf growth 96h: inhibits malaria parasite growth, 96 h. P. falciparum luciferase reporter growth, 96 h. Potency, µM (highest dose often 28.7 µM), hits mostly inhibitors. 320,000 compounds, 6.9% hits. AID 504834; active means well fitted inhibition curve with a large enough effect; inconclusive means small, poorly fitted or top-dose-only effect, or another doubt; inactive means no such curve, though single readings can be large or run the other way
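P. falciparum expressing integrated firefly luciferase grown in erythrocytes (2% hematocrit, 0.05% parasitemia final) with compounds for 96 hours at 37 C, 5% CO2. Growth inhibition read as loss of luminescence after adding luciferase detection reagent.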
Pf growth 48h: inhibits P. falciparum growth in the first generation, 48 h. Potency, µM (doses to about 28.7 µM), hits mostly inhibitors. 310,000 compounds, 5.9% hits. AID 504832. P. falciparum luciferase growth in erythrocytes, 48 h; active means well fitted inhibition curve with a large enough effect; inconclusive means small, poorly fitted or top-dose-only effect, or another doubt; inactive means no such curve, though single readings can be large or run the other way
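Firefly luciferase activity from engineered P. falciparum reports growth; inhibitors lower the luminescent signal. Cultures contained 2% hematocrit erythrocytes at 0.1% final parasitemia.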
Cycloheximide cs: counter-screen for Shiga toxin inhibitors: cycloheximide protein synthesis inhibition. cell reporter, cycloheximide protein synthesis inhibition counterscreen. max response, %. 300,000 compounds, 12% hits. AID 2314; in the data active means max response mostly above about 13%, no sharp cut-off; inactive means mostly below about 14%; further: read at 38.3 µM for the half of the compounds with a filed dose
Shiga toxin inh: Shiga toxin inhibition; Vero cells, Shiga toxin protein synthesis inhibition reporter; inhibition, % at 38.7 µM; 290,000 compounds, 9.2% hits; in the data active means inhibition mostly above about 28%, no sharp cut-off; inactive means mostly below about 43%
NS1 inh: blocks influenza NS1 protein function; Potency, µM (series often up to 46.1 µM); 270,000 compounds, 0.4% hits; AID 2326; further: actives are rising curves; nearly all actives have a fitted effect of over 50% in size
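S. cerevisiae expressing influenza A NS1, grown in glucose, washed, then diluted 1:100 into pH 6.0 -URA galactose medium with 23 nl compound. Growth recovery read as OD600; NS1-free strain serves as control.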
SARS PLpro yeast: blocks SARS-CoV papain-like protease in a yeast assay; 330,000 compounds, 0.19% hits; Potency, µM (doses to about 32.9 µM), hits mostly activators; S. cerevisiae expressing SARS-CoV PLpro, growth rescue; AID 485353; further: nearly all actives have a fitted effect of over 55% in size
Large screens that a line does not name were inactive. Unless noted, the call rests on the fitted dose curve.

CCOC(=O)c1nnn(-c2nonc2N)c1-c1ccc(F)cc1	Pf growth 48h 12µM (no result: NS1 inh)
O=c1c2ccccc2c(-c2ccc(O)cc2)nn1-c1cccc(C(F)(F)F)c1	Pf growth 96h inconclusive, Pf growth 48h 9.3µM
Cn1ccc(C(=O)N/N=C/c2cccnc2)n1	Cycloheximide cs 18, Shiga toxin inh 45
CC1CCCCC1NC(=O)c1cc2ccccc2o1 (centres undefined)	Pf growth 96h inconclusive, Cycloheximide cs 35, Shiga toxin inh 35
CC(C)(C)CC(=O)NC(=S)NCc1ccco1	none
CCC/C(=N\NC(=O)c1csc(C)c1C)c1cccs1	Cycloheximide cs 36, Shiga toxin inh 84 (no result: Pf growth 96h)
CC(C)OC(=O)c1cn(Cc2c(F)cccc2F)c2sc(-c3ccc(NC(=O)C(C)C)cc3)c(CN(C)Cc3ccccc3)c2c1=O	none (no result: Pf growth 96h, Pf growth 48h, NS1 inh, SARS PLpro yeast)
COc1ccccc1CCC(=O)Nc1ccc(OC)c(S(=O)(=O)N2CCCCC2)c1	Pf growth 96h inconclusive, Pf growth 48h inconclusive (no result: Cycloheximide cs, Shiga toxin inh, NS1 inh)
O=C(Nc1ncc(Cc2ccccc2)s1)c1cccs1	Pf growth 96h inconclusive, Cycloheximide cs 59, Shiga toxin inh 131
COc1cccc(N2CCN(C(=O)c3cc(-c4ccccc4)nc4c3cnn4C(C)C)CC2)c1	none (no result: Pf growth 96h, Pf growth 48h, Cycloheximide cs, Shiga toxin inh, NS1 inh)
Fc1cc(NCc2ccccc2)nc(NCc2ccccc2)n1	Pf growth 96h inconclusive, Cycloheximide cs 53, Shiga toxin inh 60
COc1cc(C(=O)NC(C)c2cccc3ccccc23)cc(OC)c1OC (centres undefined)	Pf growth 48h inconclusive
C/C(=C1/C(=O)N(c2ccc([N+](=O)[O-])cc2)N=C1c1ccccc1)N(C)C	Cycloheximide cs 24.5
O=C(COC(=O)/C=C/c1ccccc1)NCCC1=CCCCC1	none
CCOC(=O)c1sc(Nc2nc3ccc(OC)cc3s2)cc1C	Pf growth 96h inconclusive, Pf growth 48h inconclusive, Cycloheximide cs 41, Shiga toxin inh 74
CN1CC(c2ccc(Cl)c(Cl)c2)[C@@]2(COc3ccccc3C2=O)[C@@]12C(=O)Nc1ccccc12 (some centres undefined)	Pf growth 96h 2.1µM, Pf growth 48h 3.3µM
Cc1ccc(NCC(=O)N/N=C/c2ccncc2)cc1	Pf growth 96h inconclusive
O=C(NCc1ccco1)c1cc(-c2ccc(Cl)cc2)on1	Cycloheximide cs 20
O=C1C=C(NCCOC23CC4CC(CC(C4)C2)C3)C2(CCCCC2)O1	none (no result: NS1 inh)
COC(=O)c1sc(-c2ccc(Cl)cc2)cc1NC(=O)COCC(=O)O	Pf growth 48h 2.1µM
CCn1c(SCC(=O)NCc2ccco2)nc2ccccc2c1=O	none
Cc1cc(C)c(OCC(=O)Nc2ccccc2N2CCOCC2)c(C)c1	Pf growth 48h 12µM
O=C(CCCC(=O)N(c1cccc(F)c1)C(C(=O)NC1CCCC1)c1ccc(O)cc1)Nc1ccccn1 (centres undefined)	Pf growth 48h inconclusive
CCOc1ccc(Cl)cc1C(c1c(C)[nH][nH]c1=O)c1c(C)[nH][nH]c1=O	none
O=S1(=O)CCOCCCN1Cc1ccc(Cl)cc1	none
N#Cc1ccc(C(=O)Nc2nc3ccccc3[nH]2)cc1	Cycloheximide cs 35, Shiga toxin inh 59
COc1ccc(CNC(=O)CC2C[C@H](C(=O)N3CCOCC3)[C@@]3(C)c4[nH]c5ccccc5c4CCN3C2=O)cc1OC (some centres undefined)	none (no result: Pf growth 96h, Pf growth 48h, Cycloheximide cs, Shiga toxin inh, NS1 inh)
COc1ccc(-c2cccc(C(=O)N3CCOCC3)c2)cc1	Cycloheximide cs 30, Shiga toxin inh 57
C/C=C(\C)C(=O)NCCN1C2=NC[C@H](C(C)C)N2C[C@H]1Cc1ccc(O)cc1	Pf growth 96h 3.3µM
Cc1ccc(C(=O)C2CCOC(C)(C)C2)cc1 (centres undefined)	Pf growth 96h inconclusive
CC(Oc1cc(-c2ccccc2)cc2ccccc12)C(=O)N1CCOCC1 (centres undefined)	Pf growth 48h inconclusive (no result: Pf growth 96h)
N#Cc1nc(COc2ccccc2F)oc1NCc1ccc(F)cc1	Cycloheximide cs 35, Shiga toxin inh 64 (no result: Pf growth 48h)
COc1cccc(/C=N/NC(=O)CSc2cccc3cccnc23)c1	Pf growth 96h inconclusive
COc1ccccc1/C=N/Nc1nccnc1Cl	Cycloheximide cs 35, Shiga toxin inh 66 (no result: Pf growth 48h)
CC(C)(C)c1ccc(OC(=O)c2cccnc2)cc1	Pf growth 96h inconclusive, Cycloheximide cs 18.0
COC(=O)c1sc(N2C(=O)C(=O)/C(=C(/O)c3ccccc3)C2c2ccco2)nc1C (centres undefined)	NS1 inh inconclusive
CC(=O)c1cnc2cc(C)nn2c1C	Pf growth 96h inconclusive
CC(C)c1ccc(OCC(=O)NC2CC(C)(C)NC(C)(C)C2)c(Br)c1	Pf growth 48h inconclusive
O=C(CN1CCOc2ccccc21)N1CCN(c2cccc(Cl)c2)CC1	none (no result: Pf growth 96h, Pf growth 48h, Cycloheximide cs, Shiga toxin inh, SARS PLpro yeast)
C=CCNc1oc(COc2ccc(C)cc2)nc1C#N	Pf growth 96h 6.6µM, Cycloheximide cs 25, Shiga toxin inh 136 (no result: Pf growth 48h)
CC(C)N(CCNCc1nnc(-c2ccccc2)o1)C(C)C	none (no result: NS1 inh)
O=C(NCc1ccco1)c1cc(S(=O)(=O)NC2CC2)ccc1Br	none (no result: Pf growth 96h, Pf growth 48h, Cycloheximide cs, Shiga toxin inh, NS1 inh)
O=C(COC(=O)c1ccccc1Nc1ccccc1)c1ccccc1	Cycloheximide cs 30
CCOc1ccccc1NC(=O)CN1CCN(Cc2ccccc2)CC1	none (no result: Pf growth 48h)
CC(=O)N(C)c1ccc(NC(=S)NCC(C)C)cc1	Cycloheximide cs 15.2
CSc1nnnn1-c1ccc(Cl)cc1	Pf growth 96h inconclusive
Cc1cc(C(=O)Nc2ccc3[nH]ccc3c2)no1	Cycloheximide cs 46, Shiga toxin inh 74
O=C(Oc1ccccc1N1CCOCC1)c1sccc1Br	none
O=C(NC1CCCC1)c1noc2c1CCCCC2	Cycloheximide cs 37, Shiga toxin inh 152
COc1ccc(O)c(C(=O)c2coc(=N)c(C(=O)Nc3ccc(SC(F)F)cc3)c2)c1	Pf growth 96h 2.3µM, Pf growth 48h inconclusive (no result: NS1 inh)
Cc1cc(Oc2ccccc2)nc(SCC(=O)Nc2ccc(Cl)c(Cl)c2)n1	Pf growth 96h 13µM (no result: Pf growth 48h)
CCCNC(=S)Nc1ccc(CC(=O)OC)cc1	none
